According to PubChem BioAssay:
Active and inactive are the calls of the source.

How the values were obtained:
[1] = test system: Plasmodium falciparum Sir2 (PF13_0152, Sir2A); assay: pfSir2 binders on small-molecule microarrays, primary screen, biochemical, small-molecule microarray, 635 nm fluorescence (AID 1098); conditions: small-molecule microarray binding, fluorescence 635 nm; higher = more signal;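 also: score merges spot fluorescence intensity with its signal-to-noise ratio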
[2] = small-molecule microarray binders of probe aDKK1, primary screen, biochemical, biotinylated probe, 635/667 nm fluorescence (AID 1099); conditions: higher = more signal;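 also: score merges 667nm spot fluorescence with signal to noise across triplicate slides; reference of the scale not given here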
[3] = small-molecule microarray binders of probe aCHRDL2, primary screen, biochemical, biotinylated probe, 635/667 nm fluorescence (AID 1100); conditions: higher = more signal
[4] = splicing luciferase reporter signal modulators, primary screen, spliceosome inhibition project, cell-based, HEK293, splice +/- reporter (AID 1101); conditions: luminescence, 24 h, higher = more signal, called active from +8 up or from −8 down;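 also: HEK293 cells carrying a splicing-competent luciferase reporter gene; test concentration not given here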
[5] = target: Fibroblast growth factor 10 (Homo sapiens) (UniProt O15520); assay: FGF10 binders on small-molecule microarrays, primary screen, biochemical, small-molecule microarray, 635 nm fluorescence (AID 1102); conditions: FGF10 binding, fluorescence 635 nm, higher = more signal
[6] = test system: glycogen synthase kinase-3 (GSK3A per assay name; protocol says GSK3B); assay: GSK3 binders on small-molecule microarrays, primary screen, biochemical, small-molecule microarray, 635 nm fluorescence, GSK3A (AID 1103); conditions: small-molecule microarray binding, fluorescence 635 nm; higher = more signal; also: the record names both GSK3A and GSK3B
[7] = target: Epidermal growth factor receptor (Homo sapiens) (UniProt P00533); assay: EGFR binders on small-molecule microarrays, primary screen, biochemical, small-molecule microarray, 635 nm fluorescence (AID 1104); conditions: EGFR binding, higher = more signal;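 also: score merges 667 nm emission intensity with spot signal to noise over triplicate slides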
[8] = target: Follistatin-related protein 3 (Homo sapiens) (UniProt O95633); assay: FSTL3 binders on small-molecule microarrays, primary screen, biochemical, small-molecule microarray, 635 nm fluorescence (AID 1105); conditions: FSTL3 binding, higher = more signal;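 also: score merges emission near 667 nm and signal to noise per printed spot across three slides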
[9] = target: Dickkopf-related protein 1 (Homo sapiens) (UniProt O94907); assay: DKK1 binders on small-molecule microarrays, primary screen, biochemical, small-molecule microarray, 635 nm fluorescence scan (AID 1106); conditions: DKK1 binding, higher = more signal;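 also: score merges emission near 667 nm with signal to noise over three replicate slides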
[10] = test system: Inhibin beta A chain (activin A); assay: INHBA (activin A) binders on microarrays, primary screen, biochemical, small-molecule microarray, 635 nm fluorescence scan (AID 1107); conditions: small-molecule microarray binding, higher = more signal;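 also: mouse activin A protein probed at 4.33 µg/mL on printed slides; score merges bound-protein fluorescence near 667 nm with spot signal-to-noise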

Sequence of Epidermal growth factor receptor (Homo sapiens) (P00533 whole entry, looked up): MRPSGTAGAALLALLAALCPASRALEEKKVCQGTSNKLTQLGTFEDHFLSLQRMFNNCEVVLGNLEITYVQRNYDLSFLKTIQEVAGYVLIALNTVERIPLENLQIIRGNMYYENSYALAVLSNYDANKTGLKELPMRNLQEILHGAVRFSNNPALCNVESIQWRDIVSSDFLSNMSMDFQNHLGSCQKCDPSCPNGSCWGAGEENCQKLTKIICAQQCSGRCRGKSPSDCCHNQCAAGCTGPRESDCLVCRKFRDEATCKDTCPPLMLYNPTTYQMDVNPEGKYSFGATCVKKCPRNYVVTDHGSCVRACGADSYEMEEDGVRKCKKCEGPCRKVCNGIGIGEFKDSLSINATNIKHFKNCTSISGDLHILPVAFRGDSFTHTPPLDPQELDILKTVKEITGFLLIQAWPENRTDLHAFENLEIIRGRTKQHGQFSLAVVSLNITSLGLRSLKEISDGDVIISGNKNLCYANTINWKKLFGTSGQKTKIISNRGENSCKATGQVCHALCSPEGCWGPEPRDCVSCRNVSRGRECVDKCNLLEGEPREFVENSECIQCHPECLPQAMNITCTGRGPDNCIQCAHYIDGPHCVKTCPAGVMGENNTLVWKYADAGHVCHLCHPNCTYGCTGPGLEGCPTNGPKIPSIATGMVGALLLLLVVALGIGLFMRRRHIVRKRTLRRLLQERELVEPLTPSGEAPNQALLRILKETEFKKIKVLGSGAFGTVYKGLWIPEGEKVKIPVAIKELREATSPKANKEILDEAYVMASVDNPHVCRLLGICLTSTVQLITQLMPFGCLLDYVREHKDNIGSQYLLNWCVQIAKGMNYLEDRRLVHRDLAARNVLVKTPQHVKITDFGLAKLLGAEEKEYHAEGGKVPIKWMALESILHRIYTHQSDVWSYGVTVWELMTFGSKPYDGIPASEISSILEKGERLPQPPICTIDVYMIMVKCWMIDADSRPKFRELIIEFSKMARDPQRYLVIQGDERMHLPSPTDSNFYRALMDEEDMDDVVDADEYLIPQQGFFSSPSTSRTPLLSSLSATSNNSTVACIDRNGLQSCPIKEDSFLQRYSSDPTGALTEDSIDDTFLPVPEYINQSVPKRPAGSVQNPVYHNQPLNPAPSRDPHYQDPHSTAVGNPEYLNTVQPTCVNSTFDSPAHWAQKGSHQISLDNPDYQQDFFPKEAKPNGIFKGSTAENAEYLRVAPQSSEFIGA
Sequence of Fibroblast growth factor 10 (Homo sapiens) (O15520 whole entry, looked up): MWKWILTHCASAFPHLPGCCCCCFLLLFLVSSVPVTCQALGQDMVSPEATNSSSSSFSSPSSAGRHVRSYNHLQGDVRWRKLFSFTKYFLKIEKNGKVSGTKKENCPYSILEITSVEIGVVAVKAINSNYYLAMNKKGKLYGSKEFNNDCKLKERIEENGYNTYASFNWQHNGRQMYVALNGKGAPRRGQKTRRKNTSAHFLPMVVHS
Sequence of Dickkopf-related protein 1 (Homo sapiens) (O94907 whole entry, looked up): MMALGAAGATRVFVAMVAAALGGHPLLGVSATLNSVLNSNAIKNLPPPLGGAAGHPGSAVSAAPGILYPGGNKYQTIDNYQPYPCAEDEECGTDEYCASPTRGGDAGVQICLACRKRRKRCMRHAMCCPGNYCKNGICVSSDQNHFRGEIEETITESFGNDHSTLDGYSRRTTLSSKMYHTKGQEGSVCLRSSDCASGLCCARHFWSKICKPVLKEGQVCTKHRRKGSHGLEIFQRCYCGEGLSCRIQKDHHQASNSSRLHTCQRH
Sequence of Follistatin-related protein 3 (Homo sapiens) (O95633 whole entry, looked up): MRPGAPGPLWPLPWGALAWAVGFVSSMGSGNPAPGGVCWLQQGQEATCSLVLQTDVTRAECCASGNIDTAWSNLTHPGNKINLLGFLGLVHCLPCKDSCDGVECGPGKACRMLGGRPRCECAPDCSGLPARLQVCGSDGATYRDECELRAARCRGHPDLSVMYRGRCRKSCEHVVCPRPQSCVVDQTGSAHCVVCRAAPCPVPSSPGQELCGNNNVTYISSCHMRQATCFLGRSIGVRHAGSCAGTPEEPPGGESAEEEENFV

Row | Structure (SMILES) | composite z-score [1] | composite z-score [2] | composite z-score [3] | z-score [4] | composite z-score [5] | composite z-score [6] | composite z-score [7] | composite z-score [8] | composite z-score [9] | composite z-score [10]
1 | O=C1N[C@@H](Cc2ccccc2)C(=O)N2[C@@H]1C[C@@H](C(=O)O)[C@H]2c1cccc(OCCO)c1 | 1.56 | 0.0092 | 0.18 | 0.152 (inactive) | 1.45 | 1.29 | 0.334 | 0.798 | 1.18 | 0.806
2 | COc1cc2c(cc1OC)CN(C(=O)[C@@H]1[C@H]3C(=O)O[C@H](c4ccccc4)[C@H](c4ccccc4)N3[C@H](c3ccc(O)cc3)[C@@]13C(=O)Nc1ccccc13)CC2 | 1.66 | -0.22 | 0.104 | -0.764 (inactive) | 0.397 | 1 | -0.0444 | 0.346 | 0.27 | -0.131
3 | CCCCN1CC=CC23O[C@@H]4C=CCCOC(=O)C4[C@H]2C(=O)N(CCCCCCO)[C@@H]3C1=O (stereo not given in full) | 1.45 | -0.466 | -0.112 | 0.705 (inactive) | -1.22 | -0.163 | -0.677 | -0.187 | -1.21 | -0.39
4 | [N-]=[N+]=NCc1ccccc1[C@@H]1OC(c2ccc(OCCCO)cc2)=N[C@]1(Cc1ccccc1)C(=O)NCC(O)CO (stereo not given in full) | 0.62 | 0.914 | 0.956 | 0.371 (inactive) | 0.899 | 0.0871 | -0.519 | -1.19 | -0.889 | 0.68
5 | C=CC[C@@]1(C(=O)NCCN2CCOCC2)N=C(c2ccc(OCCCO)cc2)O[C@@H]1c1ccccc1N=[N+]=[N-] | 0.241 | 1.09 | 1.03 | -0.656 (inactive) | 0.0038 | -0.142 | 0.539 | 0.255 | -0.0358 | 1.72
6 | CCOC(=O)C[C@H]1[C@H](OC(=O)c2ccccc2-c2ccccc2)[C@@H](NC(=O)CC(C)C)c2cc(OCCCO)ccc2N1C(=O)Cc1ccc(OC)cc1 | 0.0681 | -0.235 | 0.0198 | -0.284 (inactive) | 0.215 | -0.199 | -0.0484 | -0.305 | -0.239 | 0.328
7 | COc1ccc(C#Cc2ccc3c(c2)[C@]2(C(=O)N3)[C@H](c3ccccc3OCCO)N3[C@H](c4ccccc4)[C@H](c4ccccc4)OC(=O)[C@H]3[C@@H]2C(=O)Nc2nc3ccccc3s2)cc1 | 1.64 | -0.0008 | -0.197 | -1.11 (inactive) | 1.09 | 1.31 | 0.589 | 1.27 | 0.62 | 0.322
8 | COc1ccc([Si](C)(C)[C@H]2[C@H](CC(=O)N3Cc4ccccc4C[C@H]3CO)O[C@@]3(C(=O)N(Cc4cccc(N5CCC5=O)c4)c4ccccc43)[C@@H]2C)cc1 | 1.31 | -0.293 | -0.325 | -0.205 (inactive) | 1.05 | 0.716 | 1.19 | 1.42 | 1.26 | 0.962
9 | COc1ccccc1CN1C(=O)c2ccccc2[C@@]2(Cc3ccccc3N(CC(C)C)C2=O)[C@@H]1c1ccc(CO)cc1 | -0.327 | -0.266 | 0.124 | -0.686 (inactive) | -0.285 | -0.882 | -0.284 | -0.0344 | 0.0603 | 0.522
10 | CO[C@H]1O[C@H](CO)[C@@H](OC(=O)Nc2cccc(F)c2)[C@H](OC(=O)Nc2ccccc2)[C@@H]1OC(=O)Nc1ccccc1 | 0.931 | 0.433 | 0.824 | -1.24 (inactive) | 1.35 | 1.28 | 0.397 | 1.2 | -0.259 | 0.489
11 | NCCCCCNC(=O)[C@@H]1C[C@@H]2C(=O)N[C@@H](Cc3ccccc3)C(=O)N2[C@@H]1c1ccc(O)cc1 | 1.14 | -0.0335 | 0.475 | 1.31 (inactive) | 1.11 | 1.17 | 0.632 | 1.37 | 0.484 | 0.609
12 | C=CCNC(=O)[C@@H]1[C@H]2C(=O)O[C@H](c3ccccc3)[C@H](c3ccccc3)N2[C@H](c2ccc(O)cc2)[C@@]12C(=O)N(C(=O)OCCOC)c1ccc(C#CCNC(N)=O)cc12 | 0.88 | 0.148 | 0.658 | -0.273 (inactive) | 0.969 | 1.06 | 0.119 | 1.08 | 0.417 | 1.02
13 | CC(=O)n1cc(C(O)C2C=CC3C(=O)N(c4ccccc4)C(=O)C3N2Nc2ccc([N+](=O)[O-])cc2)c2ccccc21 (stereo not given) | 0.894 | 0.929 | 1.38 | 0.138 (inactive) | -0.0673 | 1.28 | -0.142 | 0.38 | -0.113 | 0.783
14 | C=CCNC(=O)[C@H]1[C@@H]2C(=O)O[C@@H](c3ccccc3)[C@@H](c3ccccc3)N2[C@@H](c2ccccc2OCCO)[C@]12C(=O)Nc1ccc(C#CCCO)cc12 | 0.932 | -0.0856 | 0.784 | -0.411 (inactive) | 1.66 | -1.03 | -0.281 | 0.229 | 1.97 | 0.479
15 | C=CCC(OC(C)=O)[C@@H]1[C@@H](N(Cc2ccc(-c3ccccc3)cc2)C(=O)c2cccc3ccccc23)c2cc(OCCCO)ccc2N1C(=O)c1ccc(-c2ccccc2)cc1 (stereo not given in full) | -0.333 | 0.4 | 0.672 | -1.05 (inactive) | 0.164 | 0.366 | -0.192 | 0.269 | -0.111 | 1.09
16 | C=CCN1C(=O)[C@@]2(CC=C)N=C(c3ccc(OCCCO)cc3)O[C@H]2c2ccccc21 | 1.66 | 0.801 | 1.08 | -1.63 (inactive) | 1.45 | 1.32 | 0.734 | 1.41 | 1.14 | 1.2

Row | Structure (SMILES) | composite z-score [1] | composite z-score [2] | composite z-score [3] | z-score [4] | composite z-score [5] | composite z-score [6] | composite z-score [7] | composite z-score [8] | composite z-score [9] | composite z-score [10]
17 | COC(=O)[C@@]1(Cc2ccc(OC)cc2)[C@H]2c3cc(C(=O)N4CCCC4)n(CCN4CNCC4=O)c3C[C@H]2CN1C(=O)c1ccccc1 | 1.8 | 2.4 | 1.41 | 0.908 (inactive) | 1.03 | -0.16 | 0.656 | -0.711 | -0.462 | 0.949
18 | COc1ccccc1CN1C(=O)c2ccccc2[C@@H](C(=O)NC2CC2)[C@@H]1c1ccc(CO)cc1 | 0.743 | 0.667 | 0.556 | 0.0463 (inactive) | 1.27 | 1.28 | 0.521 | 1.44 | 1.23 | 0.633
19 | COc1ccc([Si](C)(C)[C@@H]2[C@@H](CC(=O)N3CCC[C@H]3CO)O[C@]3(C(=O)N(c4ccccc4)c4ccccc43)[C@H]2C)cc1 | 0.977 | 0.0231 | -0.169 | -2.29 (inactive) | 0.613 | 1.23 | 0.501 | 1.4 | 0.85 | 0.748
20 | O=C(c1ccccc1)N1C(=O)[C@]2(COC(c3ccc(OCCCO)cc3)=N2)Cc2ccccc21 | 1.7 | 0.688 | 0.784 | 0.00817 (inactive) | 1.07 | 1.32 | 0.218 | 1.23 | 0.427 | 0.424
21 | COc1cc(NN2C(C(O)c3ccco3)C=CC3C(=O)N(c4ccccc4)C(=O)C32)cc(OC)c1OC (stereo not given) | 1.69 | 0.157 | 0.485 | 0.523 (inactive) | -0.0151 | -0.0659 | -0.395 | 0.373 | -0.21 | 0.914
22 | C=C(CCCC)/C(=C/C[C@@H](OC(=O)c1ccncc1)c1ccc(OCCO)cc1)c1cc(C(=O)OC)ccc1OC | 0.0247 | 0.0101 | -0.287 | 0.489 (inactive) | 0.876 | 0.605 | -0.0331 | 0.937 | 0.135 | 0.218
23 | CCOC(=O)C1=C[C@@H](C(C)(C)C)N(S(=O)(=O)c2ccc(C)cc2)[C@H]1c1ccc(F)cc1 | 0.592 | 0.75 | 0.4 | -0.711 (inactive) | 0.81 | 1.29 | 0.395 | 1.23 | 0.402 | 0.556
24 | O=C1c2ccccc2[C@](Cc2ccccc2I)(C(=O)NCCN2CCOCC2)[C@H](c2ccc(CO)cc2)N1Cc1ccccc1Cl | 1.42 | 0.964 | 0.732 | -0.0587 (inactive) | 1.15 | 1.28 | 0.629 | 1.25 | 0.419 | 0.605
25 | CNS(=O)(=O)c1ccc(C)cc1 | 0.3 | -0.0385 | -0.446 | -1.07 (inactive) | 0.648 | 0.674 | 0.434 | 0.688 | 1.14 | -1.89
26 | C=CCNC(=O)[C@@H]1[C@H]2C(=O)O[C@H](c3ccccc3)[C@H](c3ccccc3)N2[C@H](c2ccc(OCCO)cc2)[C@@]12C(=O)Nc1ccc(C#CCC(C(=O)OC)C(=O)OC)cc12 | 1.7 | 0.264 | 0.171 | -0.646 (inactive) | 1.23 | 1.27 | -0.122 | 0.753 | 0.335 | 0.614
27 | CCCCCCc1nc(-c2cc(C)c(OC)c(C)c2)cc2c1[Si](C(C)C)(C(C)C)OC2 | -0.218 | -0.12 | -0.0937 | -2.3 (inactive) | -0.0932 | 0.194 | -0.314 | -0.105 | -0.0304 | 0.641
28 | COC(=O)[C@@]1(Cc2ccc(OC)cc2)[C@@H]2C(=CC(=O)[C@H]2CC(=O)C(=O)N2CCCC2)CN1C(=O)c1ccccc1 | 0.108 | 1.01 | 0.918 | -2.47 (inactive) | -0.148 | -0.573 | 0.351 | 0.0649 | -0.69 | 0.765
29 | [N-]=[N+]=Nc1ccccc1[C@@H]1OC(c2ccc(OCCCO)cc2)=N[C@]1(Cc1ccccc1)C(=O)N1CCOCC1 | 0.839 | 1.05 | 1.11 | -1.15 (inactive) | 1.39 | 1.28 | 0.308 | 1.16 | 0.284 | 0.904
30 | C=CCOC(=O)[C@H]1[C@@H]2C(=O)O[C@@H](c3ccccc3)[C@@H](c3ccccc3)N2[C@@H](c2ccc(OCCOC(=O)[C@@H]3C[C@@H]4C(=O)N[C@@H](CC(C)C)C(=O)N4[C@@H]3c3ccc(O)cc3)cc2)[C@]12C(=O)Nc1ccccc12 | 1.58 | 0.105 | 0.257 | 0.426 (inactive) | 1.26 | 1.3 | 0.671 | 1.3 | 0.675 | -0.233
31 | O=C1C[C@]2(c3ccc([N+](=O)[O-])cc3)C(=O)N(CC(F)(F)F)c3cc(CO)ccc3[C@H]2N1C1CCCCC1 | -0.535 | 0.246 | 0.564 | 0.465 (inactive) | -0.431 | -0.161 | -1.1 | -0.883 | -0.906 | 0.23
32 | O=C1C[C@@](C(=O)NCCN2CCOCC2)(c2ccc([N+](=O)[O-])cc2)[C@@H](c2ccc(CO)cc2)N1CC12CC3CC(CC(C3)C1)C2 | 0.866 | 0.104 | 0.638 | 2.36 (inactive) | 1.22 | 1.32 | 0.86 | 1.3 | 0.912 | 0.403
